RAD52 inh: RAD52 (human) annealing inhibition | 360,000 tested, 0.46% active | inhibition, % at 18.7 µM | AID 651710 | recombinant RAD52 DNA annealing, FRET fluorescence;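 active = every replicate showing at least 50% inhibition; inconclusive = mean inhibition at least 50% but not in every replicate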
Target sequence (P43351 whole entry, looked up): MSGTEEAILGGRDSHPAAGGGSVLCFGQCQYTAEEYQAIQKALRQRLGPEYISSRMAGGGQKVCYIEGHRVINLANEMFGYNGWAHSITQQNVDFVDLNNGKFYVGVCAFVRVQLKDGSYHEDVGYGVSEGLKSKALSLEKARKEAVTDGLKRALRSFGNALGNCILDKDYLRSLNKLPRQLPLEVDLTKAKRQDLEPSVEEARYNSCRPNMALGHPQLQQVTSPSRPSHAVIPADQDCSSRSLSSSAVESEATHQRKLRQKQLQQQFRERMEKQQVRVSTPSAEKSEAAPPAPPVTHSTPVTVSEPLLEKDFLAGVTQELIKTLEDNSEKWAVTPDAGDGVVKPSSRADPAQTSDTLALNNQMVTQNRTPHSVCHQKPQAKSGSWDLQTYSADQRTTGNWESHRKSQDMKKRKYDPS
AF4-AF9 inh: inhibitors of human MLL-AF4/AF9 interaction; P42568; AlphaScreen, biotin-AF4 peptide binding to FLAG-AF9; inhibition, % at 10 µM; 350,000 tested, 0.47% active; AID 651704;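 active = every replicate reaching a set inhibition limit, whatever the replicate mean, cut at about 25% in these data; inconclusive = mean inhibition reaches that limit but some replicates miss it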
CASP6 VEID inh: caspase-6 (human) enzyme inhibition; P55212; purified caspase-6, Z-VEID-R110 cleavage fluorescence; inhibition, % at 12.5 µM; 350,000 tested, 0.53% active;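 active = mean inhibition across replicates at least about 35%, with every replicate also reaching that limit, limit read from the data; inconclusive = only one of the two criteria met; inactive = neither criterion met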
NSD2 inh: blocks human histone methyltransferase NSD2; O96028; NSD2 peptide methylation, AlphaScreen, 120 min; inhibition, % at 12.5 µM; 310,000 tested, 0.54% active; AID 743445; in the data active = inhibition above about 50%
Ecoli rRNA inh: inhibits bacterial ribosomal RNA function over humanized ribosomes. E. coli WT GFP vs humanized-ribosome RFP mutants, fluorescence, 24 h; active compounds read low; DMSO median 0, no signal -100. 350,000 tested, 1.6% active. GFP signal change (wild-type ribosome), % (test concentration not listed);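 active = significant combined selectivity score with lowered wild-type GFP, culture density cut under 30%, mutant RFP and density less affected; inactive = any of these conditions unmet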
AID977621: growth inhibition of wild-type GFP E. coli, dose response, H69 mutant RFP, cherry-pick. 1,900 tested, under 10 active. AID 977621. shares compounds with Ecoli rRNA inh. E. coli wild-type GFP strain growth, fluorescence, 24 h. activity change, negative = inhibition at 50 µM;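 active = Wild-type ribosome reporter drop at least double the humanized mutant ribosome reporter drop, growth loss under a set limit; inconclusive = no clear call, values can overlap the other calls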;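 also: wild-type GFP and H69 mutant RFP strains grown together 50/50 in each well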
AID977628: growth of wild-type and h24-humanized E. coli strains – h24 mutant RFP vs wild-type GFP, cherry-pick, dose response. E. coli WT GFP strain growth, fluorescence, 24 h. 1,900 tested, under 10 active. activity change, negative = inhibition at 50 µM. shares compounds with Ecoli rRNA inh;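 active = compound lowering the normal-ribosome reporter at least twice as much as the humanized-ribosome reporter, growth loss under a set limit; inconclusive = no clear call, values can overlap the other calls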;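 also: wild-type GFP and h24 humanized RFP strains co-cultured 1 to 1 per well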
Hits are given with their value; . = inactive; ? = inconclusive; / = not tested or not shown; ! = not confirmed by another sample. Only some compounds are listed: those with a hit (about 2.5% of all), similar ones and a draw of the others.

SMILES	RAD52 inh	AF4-AF9 inh	CASP6 VEID inh	NSD2 inh	Ecoli rRNA inh	AID977621	AID977628
O=C(OCC(=O)N1CCCCC1)c1cc2ccccc2cc1O	/	/	/	.	/	/	/
Cc1cc(C)n2nc(C(=O)Nc3cccc(S(=O)(=O)N(C)c4ccccc4)c3)nc2n1	.	.	.	.	-26	.	/
O=C(CC1C(=O)N(c2ccc(Cl)cc2)C(=S)N1CCc1ccncc1)Nc1ccc(F)cc1 (centres undefined)	.	.	.	.	-21	.	/
CCn1ncc(Br)c1C(=O)Nc1ccc2c(c1)OCCO2	.	.	.	.	-21	/	.
O=C(Nc1ccccc1F)N1C[C@@H]2[C@H](c3ccccc31)[C@@H](CO)N2C(=O)Cc1ccccc1	.	.	.	/	-44	/	?
C[C@@H]1CN([C@@H](C)CO)C(=O)c2cccc(NC(=O)c3ccncc3)c2O[C@H]1CN(C)Cc1ccc(Cl)c(Cl)c1	.	.	.	/	/	/	/
O=C(Nc1ccccc1N1CCOCC1)C1CCCCN1S(=O)(=O)c1ccccc1 (centres undefined)	.	.	.	.	-31.0	.	.
COc1ccc(C2CC(=O)Oc3cc(C)cc(C)c32)cc1 (centres undefined)	.	.	.	/	-24	.	.
CNc1ccc(Br)cc(C(=O)/C=C/c2cccc(Cl)c2Cl)c1=O	.	.	.	.	.	/	/
CNC(=S)SCCOc1ccccc1	.	.	.	.	.	/	/
COc1ccc(-c2cn(CCNC(=O)[C@H](Cc3ccccc3)NS(=O)(=O)c3ccc(C)cc3)nn2)cc1OC	.	.	.	/	/	/	/
COc1cc(OC)cc(C(=O)N[C@H](C(=O)OCC(=O)Nc2ccc(F)c(F)c2F)C(C)C)c1	.	.	.	.	-19.6	?	/
C[C@@H]1CCCCO[C@@H](CN(C)C)[C@H](C)CN([C@@H](C)CO)C(=O)c2cc(NC(=O)Nc3cccc4ccccc34)ccc2O1	.	.	.	/	.	.	.
C[C@H](CO)N1C[C@H](C)[C@H](CN(C)Cc2ccc(F)cc2)Oc2cc(C#CCN(C)C)ccc2S1(=O)=O	.	.	.	/	.	/	/
Cc1c(OCC(=O)NC2CC(C)(C)NC(C)(C)C2)ccc2c3c(c(=O)oc12)CCC3	.	.	.	.	.	/	/
CO[C@@H](CN(C)Cc1cc(F)ccc1F)[C@H](C)CN([C@H](C)CO)S(=O)(=O)c1ccc(C)cc1	.	.	.	/	.	/	/
c1ccc(CNc2ncnc3sccc23)cc1	.	.	.	.	-21.3	/	?
O=S(=O)(c1ccc(-c2ccccc2)cc1)N1C[C@@H]2N[C@H](C1)C2c1ccc(-c2ccncc2)cc1 (some centres undefined)	/	/	/	/	.	/	/
O=C(NCCc1ccc(O)cc1)c1[nH]c(C(F)(F)F)nc1-c1ccccc1	.	.	.	/	-23	.	?
CCOC(=O)SC1=N/C(=C\c2ccc(N(C)C)cc2)C(=O)S1	.	.	.	.	.	/	/
Cc1noc(C)c1NC(=O)Nc1ccc2c(c1)C(=O)N([C@@H](C)CO)C[C@@H](C)[C@H](CN(C)C(=O)Nc1ccc3c(c1)OCO3)OCCCC[C@@H](C)O2	.	.	.	/	.	?	.
O=C(c1cccc([N+](=O)[O-])c1)N1CCc2ccccc21	.	.	.	.	.	/	/
COC(=O)C[C@@H]1CC[C@@H]2[C@@H](COc3ccc(NC(=O)c4cscn4)cc3C(=O)N2C)O1	.	.	.	/	.	/	/
CCCC(=O)Nc1ccc2c(c1)C(=O)N(C)C[C@H](OC)[C@H](C)CN(CC1CCOCC1)[C@H](C)CO2	/	/	/	/	.	/	/
CC(C)CC#Cc1ccc2c(c1)O[C@H](CN(C)C(=O)CN(C)C)[C@@H](C)CN([C@@H](C)CO)S2(=O)=O	.	.	.	/	.	/	/
SMILES	RAD52 inh	AF4-AF9 inh	CASP6 VEID inh	NSD2 inh	Ecoli rRNA inh	AID977621	AID977628
CCOC(=O)c1nc(S(C)(=O)=O)ncc1Cl	.	.	.	.	-27	.	?
CO[C@@H]1CN(C)C(=O)c2ccc(NC(=O)c3nc4ccccc4s3)cc2OC[C@@H](C)N(Cc2ccncc2)C[C@@H]1C	.	.	.	/	-25	/	?
O=C(Nc1ccc(C(F)(F)F)cc1)C1CCN(c2cnccn2)CC1	.	.	.	.	-31	.	.
Cc1[nH]nc2c1C(c1ccc(F)cc1)N(Cc1ccccc1)C2=O (centres undefined)	.	/	.	.	-21	/	?
CCc1nnc(NS(=O)(=O)c2ccc(NC(=O)c3ccc(Cl)cc3)cc2)s1	.	.	.	.	.	/	/
Cc1ccc(C(=O)Nc2ccc3ccccc3c2)cc1	.	.	.	.	.	/	/
O=C(Nc1cccc(Cl)c1)N1C[C@H]2[C@@H](c3ccccc31)[C@@H](CO)N2C(=O)c1ccncc1	.	.	.	/	-23	/	?
COc1ccccc1C1CCN(Cc2cccc([N+](=O)[O-])c2)CC1	.	/	.	.	-24.4	/	?
COc1ccc(Nc2nc(NCCO)nc(N3CCCC3)n2)cc1	.	.	.	/	-16	.	?
c1ccc(CSCc2ccccc2)cc1	.	.	.	/	-25	.	.
C[C@@H]1CN([C@@H](C)CO)S(=O)(=O)c2ccc(Br)cc2O[C@H]1CN(C)C(=O)c1ccccc1	.	.	.	/	-18!	.	.
CC(C)C[C@H]1COc2cc(Br)ccc2S(=O)(=O)N1	.	.	.	/	-22	.	?
CSc1ccccc1NC(=S)N/N=C/c1cccn1Cc1cccc(C)c1	.	.	.	.	.	/	/
COc1ccc(NC(=O)c2cccnc2SC)cc1S(=O)(=O)N1CCCCC1	.	.	.	.	-25.4	?	/
COc1ccc(CN2C[C@@H](C)[C@H](OC)CN(C)C(=O)c3ccc(NC(=O)C4CC4)cc3OC[C@H]2C)cc1	.	.	.	/	.	/	/
CN(C)CC(=O)N[C@@H]1CC[C@H](CCNC(=O)C2CCCC2)O[C@H]1CO	.	.	.	/	.	/	/
COc1ccc(C(=O)CCS(=O)(=O)c2ccc(C)cc2)cc1	.	.	.	.	.	/	/
CC(C)CC#Cc1ccc([C@@H]2[C@@H](CO)N3C(=O)CN(C(=O)Nc4ccc(F)cc4)C[C@@H]23)cc1	.	.	.	/	.	/	/
CC(C(=O)NC1CCCCCC1)n1cc([N+](=O)[O-])cn1 (centres undefined)	.	.	.	.	.	/	/
Cc1ccc(S(=O)(=O)N2CCCCC2C(=O)N2CCN(c3ccccc3F)CC2)cc1 (centres undefined)	.	.	.	/	-20	.	.
O=C1ON=C(c2ccccc2)/C1=C/c1ccccc1	.	.	.	.	.	/	/
CCc1c(-c2ccccc2)ncn1Cc1cccc(-c2ccccc2)c1	.	.	.	.	.	/	/
COc1ccc(Cn2cc(CN3CC(N4CCN(Cc5ccccc5F)CC4)CS3(=O)=O)nn2)cc1 (centres undefined)	.	.	.	/	.	/	/
C[C@@H]1CN([C@@H](C)CO)C(=O)c2cccc(NC(=O)C3CC3)c2O[C@@H]1CN(C)S(=O)(=O)c1cccs1	.	.	.	/	.	/	/
C[C@@H]1CN([C@@H](C)CO)C(=O)c2cccc(NC(=O)c3ccncc3)c2O[C@H]1CN(C)S(=O)(=O)c1ccccc1	.	.	.	/	.	/	/
